# Assay results as given in PubChem BioAssay.
# Active and inactive are the calls of the source.
# Assays:
# Albumin (Bos taurus) = Albumin (Bos taurus) (UniProt P02769); assay: bovine serum albumin binders on microarray, profiling panel, artefact control for SMM control protein annotation, biochemical, small-molecule microarray, Alexa647 label, 635/667 nm fluorescence (AID 1118); settings: BSA-A647 binding, fluorescence 635 nm, higher = more signal;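 further: score merges 667 nm emission intensity and signal-to-noise per printed compound spot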
# Albumin (Bos taurus), sequence (P02769 whole entry, looked up): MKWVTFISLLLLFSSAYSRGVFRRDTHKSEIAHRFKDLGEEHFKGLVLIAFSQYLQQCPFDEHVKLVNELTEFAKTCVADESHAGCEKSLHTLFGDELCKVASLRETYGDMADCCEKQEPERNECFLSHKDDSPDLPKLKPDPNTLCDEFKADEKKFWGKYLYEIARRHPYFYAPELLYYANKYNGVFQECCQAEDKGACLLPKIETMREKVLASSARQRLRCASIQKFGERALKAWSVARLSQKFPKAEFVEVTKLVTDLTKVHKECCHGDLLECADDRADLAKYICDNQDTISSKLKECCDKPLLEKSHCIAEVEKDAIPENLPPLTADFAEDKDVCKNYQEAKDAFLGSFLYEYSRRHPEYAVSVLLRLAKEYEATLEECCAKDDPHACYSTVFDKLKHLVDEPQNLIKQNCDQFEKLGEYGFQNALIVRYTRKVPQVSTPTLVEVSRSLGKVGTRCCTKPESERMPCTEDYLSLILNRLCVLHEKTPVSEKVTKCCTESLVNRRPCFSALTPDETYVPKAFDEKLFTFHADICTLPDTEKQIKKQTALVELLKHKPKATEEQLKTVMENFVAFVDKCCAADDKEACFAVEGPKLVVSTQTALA
# [1] = small-molecule microarray binders of probe aXIP, primary screen, biochemical, NeuroSMM set, 635/667 nm fluorescence (AID 1119); settings: higher = more signal, called active from +8 up or from −8 down;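 further: probe is the protein aXip251-270 applied at 1 µg/mL to compound-printed slides; binding of probe to printed compounds measured as 667 nm fluorescence plus signal to noise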
# [2] = small-molecule binders of probe aNOTCH3, primary screen, biochemical, small-molecule microarray, 635/667 nm fluorescence (AID 1120); settings: higher = more signal;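 further: probe is a biotin-tagged antibody raised against NOTCH3 rather than NOTCH3 protein; score merges spot fluorescence near 667 nm with spot signal to noise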
# [3] = small-molecule binders of probe aNOTCH2, primary screen, biochemical, small-molecule microarray, 635/667 nm fluorescence (AID 1121); settings: higher = more signal;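 further: score merges feature fluorescence read at 667 nm with its signal to noise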
# [4] = biological target: Carbonic anhydrase 2 (Homo sapiens) (UniProt P00918); assay: CAII small-molecule binders, profiling panel, biochemical, small-molecule microarray, Alexa647-labelled CAII (AID 1122); settings: CAII-A647 binding fluorescence, higher = more signal
# [5] = COS7 lysate on small-molecule microarray, probe aHis, 635 nm (AID 1123); settings: COS7 cell lysate, fluorescence, higher = more signal;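 further: z-score combines 667nm fluorescence intensity with signal-to-noise per printed compound spot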
# [6] = compound binding in COS7 lysate, probe aLAP1, primary screen, cell lysate, small-molecule microarray (AID 1124); settings: probe aLAP1, fluorescence, higher = more signal;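 further: lysate comes from COS7 cells expressing LAP1 and is applied at 0.3 µg/mL; score merges spot fluorescence near 667 nm with signal-to-noise over triplicate slides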
# Sam68 (KHDRBS1) = assay: Sam68 small-molecule binders, primary screen, biochemical, small-molecule microarray, 635 nm fluorescence (AID 1125); settings: small-molecule microarray binding, higher = more signal;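 further: score merges 667 nm channel intensity with signal to noise over triplicate slides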
# [7] = tested on: Chordin-like protein 2 (CHRDL2); assay: CHRDL2 small-molecule binders, primary screen, biochemical, small-molecule microarray, 635 nm fluorescence (AID 1126); settings: small-molecule microarray binding, fluorescence 635 nm; higher = more signal;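 further: printed compound slides probed with Chrdl2 protein at 4 µg/mL for 1 h at 4 C; score merges 667 nm emission intensity with signal to noise over three replicate slides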
# [8] = biological target: Concanavalin-A (Canavalia ensiformis) (UniProt P02866); assay: ConA small-molecule binders, primary screen, artefact control for SMM control protein annotation, biochemical, small-molecule microarray, Alexa647 label, 635 nm (AID 1127); settings: ConA-A647 binding fluorescence, higher = more signal;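 further: z combines 667 nm emission intensity with signal-to-noise across three replicate slides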
# Concanavalin-A (Canavalia ensiformis), sequence (P02866 whole entry, looked up): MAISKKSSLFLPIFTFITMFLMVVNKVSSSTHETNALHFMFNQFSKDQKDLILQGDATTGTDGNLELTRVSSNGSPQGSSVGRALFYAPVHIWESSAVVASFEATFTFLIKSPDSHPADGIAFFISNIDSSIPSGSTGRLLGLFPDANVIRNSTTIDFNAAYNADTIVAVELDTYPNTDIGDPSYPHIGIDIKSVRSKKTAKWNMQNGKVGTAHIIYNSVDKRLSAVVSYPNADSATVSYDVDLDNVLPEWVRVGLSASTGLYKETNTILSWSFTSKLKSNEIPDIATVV
SMILES,composite z-score (Albumin (Bos taurus)),composite Z-score [1],composite z-score [2],composite z-score [3],composite z-score [4],composite z-score [5],composite z-score [6],composite z-score (Sam68 (KHDRBS1)),composite z-score [7],composite z-score [8]
COCCOC(=O)N1C(=O)[C@@]2(c3cc(C#CC4(O)CCCCCC4)ccc31)[C@H](C(N)=O)[C@H]1C(=O)O[C@H](c3ccccc3)[C@H](c3ccccc3)N1[C@@H]2c1ccc(O)cc1,0.21,-0.014 (inactive),0.676,-0.0349,0.181,1.27,0.298,1.12,0.47,0.866
CN1C(=O)C2C=CC(C(O)C3CCCCC3)N(N3CCCCC3)C2C1=O (stereo not given),0.92,1.56 (inactive),0.196,0.0019,0.663,2.48,0.794,1.3,0.0449,0.927
CCOC(=O)C[C@H]1[C@H](OC(=O)Cc2ccc3c(c2)OCO3)[C@@H](NC(=O)Cc2ccc(OC)cc2)c2cc(OCCCO)ccc2N1C(=O)c1ccccc1,0.793,-0.0539 (inactive),-0.141,-0.0502,0.461,0.682,-0.0207,1.01,-0.353,0.277
C[C@@H]1ON(c2ccc(C(=O)OC(C)(C)C)cc2)[C@H](c2ccc(Br)cc2)[C@H]1C(=O)N1C(=O)OC[C@H]1Cc1ccccc1,0.778,-0.359 (inactive),0.0773,-0.0984,0.235,1.86,0.0865,1.28,0.491,1.08
COCCCNC(=O)[C@@H]1c2ccccc2C(=O)N(Cc2ccccc2C(F)(F)F)[C@H]1c1ccc(CO)cc1,-1.34,-0.0662 (inactive),-0.186,-0.131,0.389,1.19,0.216,0.433,-0.781,-0.264
CCCCC(CC)C(O)C1C=CC2C(=O)N(c3ccccc3)C(=O)C2N1Nc1ccc([N+](=O)[O-])cc1 (stereo not given),0.985,-0.189 (inactive),0.44,-0.161,0.652,1.86,0.914,1.31,0.0772,1.18
O=C1O[C@@H](c2ccccc2)[C@@H](c2ccccc2)N2[C@@H](c3ccccc3OCCO)[C@]3(C(=O)Nc4ccc(C#CCCO)cc43)[C@@H](C(=O)Nc3nc4ccccc4s3)[C@H]12,0.792,0.229 (inactive),0.302,0.0203,0.428,1.28,1.33,1.31,0.529,1.14
COc1ccc(C(O)C2C=CC3C(=O)N(c4ccccc4)C(=O)C3N2Nc2ccccc2)cc1OCc1ccccc1 (stereo not given),0.853,0.153 (inactive),0.505,-0.0798,0.503,3.06,0.0392,1.31,-0.356,1.09
[N-]=[N+]=Nc1ccccc1C[C@]1(C(=O)NCc2ccccc2)N=C(c2ccc(OCCCO)cc2)O[C@H]1c1ccccc1,0.989,0.0068 (inactive),0.285,0.0443,0.714,2.93,0.373,1.29,-0.755,1.07
CCCC[C@@H]1C[C@H]1[C@@H](NC(=O)c1cccnc1)c1ccc(-c2ccccc2)cc1,-0.294,-0.0683 (inactive),-0.306,-0.174,-0.357,0.208,-0.193,-0.0982,-1.56,-0.633
CC(C)(C)OC(=O)CC[C@]1(C(=O)NCCN2CCOCC2)N=C(c2ccc(OCCCO)cc2)O[C@H]1c1ccccc1N=[N+]=[N-],0.942,0.489 (inactive),0.286,0.0684,0.82,3.05,1.22,1.31,0.186,0.373
CCOC(=O)C[C@H]1[C@H](OC(=O)c2ccc(-c3ccccc3)cc2)[C@@H](NC(=O)c2ccc3ccccc3c2)c2cc(OCCCO)ccc2N1C(=O)c1ccc2ccccc2n1,0.587,0.152 (inactive),0.178,0.0278,0.137,1.06,-0.0403,1.04,-0.0835,0.954
CCCc1cccc(=O)o1,0.387,-0.75 (inactive),-0.0665,-0.127,0.43,0.897,0.359,0.699,0.221,0.828
C=C(CCCC)/C(=C/C[C@@H](OC(=O)c1ccncc1)c1cccc(OCCO)c1)c1cnc2ccccc2c1,0.413,0.815 (inactive),0.272,-0.0495,0.893,1.04,0.327,1.16,1.54,1.1
CCC[C@@H]1C[C@@]1(CCC)[C@@H](NP(=O)(c1ccccc1)c1ccccc1)c1ccc(Cl)cc1,-0.811,-1.49 (inactive),0.0306,-0.0166,-0.0589,0.772,0.38,0.179,0.603,-0.765
[N-]=[N+]=NCc1ccccc1C[C@]1(C(=O)NCC(O)CO)N=C(c2ccc(OCCCO)cc2)O[C@H]1c1ccccc1CN=[N+]=[N-] (stereo not given in full),0.801,0.496 (inactive),0.303,-0.108,0.404,3.05,0.137,1.12,-0.86,1.11
COC(=O)C1(Cc2ccccc2)C=C2C(=C(c3ccccc3)C(=O)C2C)CN1 (stereo not given),0.544,0.257 (inactive),1.59,0.839,0.725,2.3,0.906,-0.305,0.0887,-1.56
C=CC[C@H](OC(=O)Nc1ccc(OC)cc1)c1ccc(O)c2ccccc12,-0.343,-0.192 (inactive),0.0539,-0.124,0.289,0.865,-0.0938,1.3,1.18,1.09
COc1cc2c(cc1OC)CN(C(=O)[C@@H]1[C@H]3C(=O)O[C@H](c4ccccc4)[C@H](c4ccccc4)N3[C@H](c3ccccc3OCCO)[C@@]13C(=O)Nc1ccc(C#CC4(O)CCCCCC4)cc13)CC2,0.319,0.428 (inactive),0.0316,-0.0859,0.527,1.48,0.829,1.3,0.334,1.13
CCOc1cc(C(O)C2C=CC3C(=O)N(C4CCCCC4)C(=O)C3N2Nc2ccc(OC)cc2)ccc1O (stereo not given),0.786,0.764 (inactive),0.208,0.0791,0.441,2.61,0.717,1.28,-0.0164,1.12
CCOC(=O)C1=CC[C@@H](c2ccccc2)N(S(=O)(=O)c2ccc(C)cc2)C1,0.425,-0.0056 (inactive),0.283,-0.0176,0.38,0.522,0.786,0.143,0.565,-0.264
O=C(O)[C@H]1C[C@H]2C(=O)N3CCC[C@H]3C(=O)N2[C@H]1c1cccc(OCCO)c1,-0.698,0.223 (inactive),-0.124,-0.115,0.525,1.21,-0.332,0.833,0.996,0.942
C[C@H]1C2=C3C(CC[C@H]4C(OCc5ccc(F)cc5C(F)(F)F)OC[C@](C)([C@@H]34)N(C(=O)OC(C)(C)C)C2)C(CO)C1CO (stereo not given in full),0.953,1.08 (inactive),0.266,0.0831,0.352,3.19,0.505,1.31,-1.44,0.862
C=CCOC(=O)[C@H]1[C@@H]2C(=O)O[C@@H](c3ccccc3)[C@@H](c3ccccc3)N2[C@@H](c2ccc(OCCOC(=O)[C@H]3C[C@H]4C(=O)N[C@@H](CCCC[N+](C)(C)C)C(=O)N4[C@H]3c3cccc(OCCO)c3)cc2)[C@]12C(=O)Nc1ccc(I)cc12,-0.0737,0.197 (inactive),-0.208,-0.161,0.108,0.365,0.072,0.489,0.578,1.13
COc1ccc([Si](C)(C)[C@H]2[C@H](CCO)O[C@@]3(C(=O)N(Cc4cccc(N5CCCCC5=O)c4)c4ccccc43)[C@@H]2C)cc1,0.378,0.299 (inactive),-0.0984,-0.148,0.394,1.31,0.264,1.15,0.769,1.1
COCCOC(=O)N1C(=O)[C@@]2(c3cc(C#CC4=CCCCC4)ccc31)[C@H](c1ccc(O)cc1)N1[C@H](c3ccccc3)[C@H](c3ccccc3)OC(=O)[C@H]1[C@@H]2C(=O)Nc1nc2ccccc2s1,0.802,-0.202 (inactive),0.302,-0.121,0.556,2.78,0.657,1.32,0.206,1.12
C=CCOC(=O)[C@@H]1[C@H]2C(=O)O[C@H](c3ccccc3)[C@H](c3ccccc3)N2[C@H](c2ccc(OCCOC(=O)[C@H]3C[C@H]4C(=O)N[C@@H](CCCCNC(C)=O)C(=O)N4[C@H]3c3cccc(OCCO)c3)cc2)[C@@]12C(=O)Nc1ccc(I)cc12,-1.29,0.783 (inactive),-0.016,-0.12,0.336,1.13,0.583,1.31,1.06,1.15
